# Reference: PubChem BioAssay (NCI)
# Compounds without any hit were thinned out: in the full panel of roughly 79,000, 15% have a hit. A number with no mark means an inactive call. Calls of active or inactive are those of the source. Cut-off read from the data, not from the text of the source: active = growth inhibition above about 70%; inactive = the rest.
# Assay: NCI Yeast Anticancer Drug Screen. Data for the bub3 strain (AID 167)
# Details: S. cerevisiae bub3 mutant strain, at 50.0 µM, active compounds read high
# Procedure, shortened: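 Readout: yeast growth inhibition, expressed relative to vehicle-only wells. The test organism is a mutant strain from a panel with lesions in DNA repair or checkpoint genes.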
row,SMILES,growth inhibition
1,Nc1ncnc(N2CCOCC2)c1N,-10.7%
2,CN(C)c1ccc2c(NCCCCCCNc3ccnc4cc(N(C)C)ccc34)ccnc2c1,30.5%
3,CC(C)N=Cc1cc(Br)cc(Br)c1O.CC(C)N=Cc1cc(Br)cc(Br)c1O.[Co],86.3% (active)
4,O=C1c2ccc(O)cc2C(=O)c2c1ccc(O)c2O,76.9% (active)
5,COc1cc2c[n+](C)c3c4cc(OC)c(OCc5ccccc5)cc4c(OCc4ccccc4)cc3c2cc1OC,93.5% (active)
6,O=C(Nc1ccc(Cl)cc1)OCC1C2C=CC(C2)C1CO (stereo not given),92.9% (active)
7,Cn1nc(-c2ccccc2NC(=O)C(F)(F)F)c(=O)n(C)c1=S,27.7%
8,OCc1c2c(cc3c1CC1(C3)Cc3cc4c(c(CO)c3C1)CCC4)CCC2,52.8%
9,O=C(C[n+]1ccccc1)N=N/C(C(=O)Nc1c(Cl)c(O)c2ccccc2c1O)=C1/C(=O)Oc2cc(O)ccc2C1=O,90.8% (active)
10,Cc1cc(Cl)c(O)c(-c2cc(-c3ccccc3O)c(C#N)c(N)n2)c1,62.4%
11,CCCCNc1ncc(OCC)c(NCCCC)n1,94.9% (active)
12,C#CCCCCCOC(=O)c1cc([N+](=O)[O-])cc([N+](=O)[O-])c1,99.2% (active)
13,C=C(C)C1(C(=O)OCC(Cl)(Cl)Cl)NC(=O)C(NC(=O)COc2ccccc2)=CO1 (stereo not given),85% (active)
14,Cc1ccc(SCC#CC#CCS(=O)c2ccc(C)cc2)cc1 (stereo not given),97% (active)
15,CCCCCCCCCCCCCCCC1C(N)C(=O)N(C)N1C (stereo not given),89.5% (active)
16,O=c1c(O)cc2c(O)oc3c(=O)c(O)c(O)c4c(O)oc1c2c43,85% (active)
17,CCCCN(CCCC)CCNc1ccc(NS(=O)(=O)c2ccccc2)c2sc3ccccc3c(=O)c12,96.4% (active)
18,CCOC(=O)CC(N)CC(=O)OCC,75.2% (active)
19,O=c1cc(Cl)c(Cl)nn1-c1ccccc1,45.5%
20,CC(=O)Nc1ccc(-c2ccccc2)cc1[N+](=O)[O-],44.4%

row,SMILES,growth inhibition
1,O=C1OC(c2ccccc2)N/C1=C\c1ccc2c(c1)OCO2 (stereo not given),-14.7%
2,CCOc1c(N=Nc2ccc(Cl)cc2)c(-c2ccccc2)nn1C(=S)S,92.8% (active)
3,BrCN(CBr)c1ccc2c(c1)Cc1cc(Br)ccc1-2,25.8%
4,COc1cc(NCCCCCCCC2CCCCN2)c2ncccc2c1 (stereo not given),98.5% (active)
5,Cc1cc(Br)cc(C)c1NC(=O)C(=O)C(C(=O)c1ccc2ccccc2c1)C1OC(=O)c2ccccc21 (stereo not given),31.5%
6,O=Cc1cc2c(s1)C(=O)c1sccc1C2=O,90% (active)
7,C=C1CC2(CC(C(C)C)CCC2C)OC1=O (stereo not given),-11.8%
8,CCSC(=Nc1nc2ccc(NC(C)=O)cc2s1)SCC,96% (active)
9,CCOc1ccc2c(c1)n([O-])c1cc(Br)ccc1[n+]2=O,78.6% (active)
10,CCCCC(CCCC)=NNC(=S)SC,74.1% (active)
11,COc1ccc2c(c1)CCc1c(CO)c(COC(=O)NC(C)C)n(C)c1-2,79.3% (active)
12,CSc1cc2c(cc1N)Cc1ccccc1-2,97.3% (active)
13,O=C1C=C(c2ccccc2)OC(c2ccccc2)C1 (stereo not given),44.1%
14,CCOc1ccc2nc([NH-])sc2c1.CCOc1ccc2nc([NH-])sc2c1.[Cl][Pt+2][Cl],-4.85%
15,Cc1nc2c(Cl)nc(Cl)nc2s1,98.3% (active)
16,Cc1cc(O)n(Cc2ccccc2)c(=O)c1,47.9%
17,NCCC1=CCCCC1,65%
18,CCOC(=O)/C(=C\n1c(=O)sc2ccccc21)C(=O)c1ccccc1,7.95%
19,Cc1ccc(S(=O)(=O)Nc2ccccc2C=O)cc1,98.8% (active)
20,CC1COC(c2cn[nH]c2C(N)=O)C1O (stereo not given),0.85%
